Measurements from PubChem BioAssay (NCI).
About 79,000 compounds went through this panel and 15% of them were active in at least one assay; those are over-represented in the sample as a whole. Values without a mark were called inactive. Active and inactive are the calls of the source. Cut-off read from the data, not from the text of the source: active = growth inhibition above about 70%; inactive = the rest.

Test: NCI Yeast Anticancer Drug Screen. Data for the rad50 strain (AID 155);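 note: 0% = growth of vehicle-only cultures of the same strain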
Details: S. cerevisiae rad50 strain growth inhibition; at 1.2 µM; active compounds read high
Summary of the method: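 Vehicle-treated cultures provide the reference for the growth inhibition reported for compound-exposed, repair-deficient yeast.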
Work on `Cc1cccc2c(C(O)CBr)cc(-c3ccc(Cl)cc3)nc12` (stereo not given) yielded a growth inhibition of 0%.
Compound `CN(C)C[C@H]1CC[C@@H](CN(C)C)C1=O` has a growth inhibition of 11%.
In the case of `CC1=C(SCCO)C(=O)c2ccccc2C1=O`, the growth inhibition is reported as -3%.
In the case of `COC(=O)CCNc1c2ccccc2nc2cccc([N+](=O)[O-])c12`, the growth inhibition is reported as 95% (active).
For `CC(/C=C/c1ccc2c(c1)OCO2)[N+](=O)[O-]` (stereo not given), the growth inhibition was 33%.
`COC(=O)C1=C(C)NC(C)=C(C(=O)OCCCN2CCC(c3ccccc3)(c3ccccc3)CC2)C1c1cccc([N+](=O)[O-])c1` (stereo not given) gave a growth inhibition of 1%.
In the case of `CCOC(=O)c1cnc2c(C(F)(F)F)cccc2c1N=[N+]=[N-]`, the growth inhibition is reported as -6%.
`O=[N+]([O-])c1cc2no[n+]([O-])c2cc1N1CCCCC1` showed a growth inhibition of 22%.
In the case of `COC(=O)c1ccc(NCC2=CC(=O)C=CC2=O)cc1O`, the growth inhibition is reported as 12%.
`CCCCCCCCNC(=O)C1=C(C)NC(C)=C(C(=O)NCCCCCCCC)C1` showed a growth inhibition of -4%.
Compound `S=C(Nc1ccc(Cl)c(Cl)c1)SCc1ccc2c(c1)OCO2` has a growth inhibition of -4%.
With `O=S(=O)(CCCl)c1ccccc1Cl` the growth inhibition was -8%.
`Nc1ccccc1CC(O)C(=O)O` (stereo not given) gave a growth inhibition of 3%.
For `CN(C)c1ccc(Sc2ccc3nc(N)nc(N)c3c2)cc1`, the growth inhibition was -18%.
Compound `CC(C)C1=CCC2C(=C1)CCC1C(C)(C(=O)O)CCCC21C` (stereo not given) (tested in a mixture with another compound) has a growth inhibition of 11%.
Compound `Cc1ccc(S(=O)(=O)Oc2cc(Cl)c(Cl)cc2Cl)cc1` has a growth inhibition of -2%.
`CSC(=S)Nc1cc(C)ccn1` gave a growth inhibition of 12%.
`CC(C)c1cc(C(C)C)c(O)c(C([O-])[O-])c1.CC(C)c1cc(C(C)C)c(O)c(C([O-])[O-])c1.CC(C)c1cc(C(C)C)c(O)c(C([OH2+])[OH2+])c1.CC(C)c1cc(C(C)C)c(O)c(C([OH2+])[OH2+])c1.[Cu+2].[Cu+2].[OH3+].[OH3+]` showed a growth inhibition of 5%.
Work on `Cc1cc(I)ccc1N` yielded a growth inhibition of -31%.
`CC(Br)C(=O)c1ccc2cc(Br)c3ccccc3c2c1` (stereo not given) showed a growth inhibition of 1%.
With `O=C(Nc1ccccc1)OCCc1ccc(Cl)c(Cl)c1` the growth inhibition was -2%.
`O=Cc1cccc2ccc3ccccc3c12` gave a growth inhibition of -7%.
`O=[N+]([O-])CC(SCc1ccccc1)c1ccc2c(c1)OCO2` (stereo not given) showed a growth inhibition of 41%.
With `CC1(Cl)CC(O)C2(CC1Br)C1(C)OC1C1OC1(Br)C2(C)C` (stereo not given) the growth inhibition was -8%.
`Cc1cc(O)cc(O)c1N=Nc1ccc([N+](=O)[O-])cc1` gave a growth inhibition of -6%.
In the case of `CCCCCCCCCCCCCC[N+](C)(CC(=O)[O-])Cc1ccccc1` (stereo not given), the growth inhibition is reported as 8%.
With `CC1=NN(c2cccc(Cl)c2)C(=O)C1` the growth inhibition was -47%.
With `CC(=O)OCc1ccc(O)c(C=O)c1` the growth inhibition was -5%.
In the case of `Cc1ccc2ccc3cccc4ccc1c2c34`, the growth inhibition is reported as 4%.
Compound `Cc1nc(-[n+]2nc(-c3ccncc3)nn2-c2ccccc2)sc1C` has a growth inhibition of -3%.
For `C(CCSC1=NCCN1)CSC1=NCCN1` (tested in a mixture with another compound), the growth inhibition was 21%.
Work on `CCCCCCCCCCC(=O)Cl` yielded a growth inhibition of 14%.
Work on `COC1C=COC2(C)Oc3c(C)c(O)c4c(c3C2=O)/C(=N/C2CCC(O)OC2C)C=C(NC(=O)/C(C)=C\C(=O)C2CC2C(O)C(C)C(O)C(C)C(OC(C)=O)C1C)C4=O` (stereo not given) yielded a growth inhibition of -2%.
With `S=c1[nH]nc(Nc2ccc(Cl)cc2)s1` the growth inhibition was -7%.
`O=C1CSC(/C=C/c2ccccc2)N1c1ccc(-c2ccc(-n3c(-c4ccccc4)nc4ccccc4c3=O)cc2)cc1` (stereo not given) showed a growth inhibition of -1%.
In the case of `O=C1C=CC(=O)N1c1ccc2c(c1)Cc1cc(NC(=O)C(F)(F)F)ccc1-2`, the growth inhibition is reported as 13%.
Work on `Brc1ccc(-c2cc3c(cc2C2SCCS2)OCO3)cc1` yielded a growth inhibition of -23%.
For `Oc1ccc2ccccc2c1C(c1ccc(Cl)cc1)c1c(O)ccc2ccccc12`, the growth inhibition was -3%.
For `C[CH2][Sn]([CH2]C)([O]C(=O)C(OC(C)=O)c1ccccc1)[O]C(=O)C(OC(C)=O)c1ccccc1` (stereo not given), the growth inhibition was -4%.
Work on `Cc1ccc2ccc(O)cc2c1` yielded a growth inhibition of -23%.

Same assay, conditions: S. cerevisiae rad50 strain growth inhibition; at 3.7 µM; active compounds read high
`Cc1cccc2c(C(O)CBr)cc(-c3ccc(Cl)cc3)nc12` (stereo not given) showed a growth inhibition of 11%.
Work on `CN(C)C[C@H]1CC[C@@H](CN(C)C)C1=O` yielded a growth inhibition of 31%.
For `CC1=C(SCCO)C(=O)c2ccccc2C1=O`, the growth inhibition was 0%.
In the case of `COC(=O)CCNc1c2ccccc2nc2cccc([N+](=O)[O-])c12`, the growth inhibition is reported as 95% (active).
In the case of `CC(/C=C/c1ccc2c(c1)OCO2)[N+](=O)[O-]` (stereo not given), the growth inhibition is reported as 86% (active).
Compound `COC(=O)C1=C(C)NC(C)=C(C(=O)OCCCN2CCC(c3ccccc3)(c3ccccc3)CC2)C1c1cccc([N+](=O)[O-])c1` (stereo not given) has a growth inhibition of 48%.
`CCOC(=O)c1cnc2c(C(F)(F)F)cccc2c1N=[N+]=[N-]` gave a growth inhibition of -17%.
`O=[N+]([O-])c1cc2no[n+]([O-])c2cc1N1CCCCC1` gave a growth inhibition of 62%.
In the case of `COC(=O)c1ccc(NCC2=CC(=O)C=CC2=O)cc1O`, the growth inhibition is reported as 32%.
`CCCCCCCCNC(=O)C1=C(C)NC(C)=C(C(=O)NCCCCCCCC)C1` gave a growth inhibition of -13%.
With `S=C(Nc1ccc(Cl)c(Cl)c1)SCc1ccc2c(c1)OCO2` the growth inhibition was 40%.
Work on `O=S(=O)(CCCl)c1ccccc1Cl` yielded a growth inhibition of -12%.
With `Nc1ccccc1CC(O)C(=O)O` (stereo not given) the growth inhibition was 13%.
Compound `CN(C)c1ccc(Sc2ccc3nc(N)nc(N)c3c2)cc1` has a growth inhibition of 7%.
For `CC(C)C1=CCC2C(=C1)CCC1C(C)(C(=O)O)CCCC21C` (stereo not given) (tested in a mixture with another compound), the growth inhibition was 12%.
In the case of `Cc1ccc(S(=O)(=O)Oc2cc(Cl)c(Cl)cc2Cl)cc1`, the growth inhibition is reported as 6%.
Work on `CSC(=S)Nc1cc(C)ccn1` yielded a growth inhibition of 15%.
Compound `CC(C)c1cc(C(C)C)c(O)c(C([O-])[O-])c1.CC(C)c1cc(C(C)C)c(O)c(C([O-])[O-])c1.CC(C)c1cc(C(C)C)c(O)c(C([OH2+])[OH2+])c1.CC(C)c1cc(C(C)C)c(O)c(C([OH2+])[OH2+])c1.[Cu+2].[Cu+2].[OH3+].[OH3+]` has a growth inhibition of 8%.
In the case of `Cc1cc(I)ccc1N`, the growth inhibition is reported as -13%.
With `CC(Br)C(=O)c1ccc2cc(Br)c3ccccc3c2c1` (stereo not given) the growth inhibition was -2%.
In the case of `O=C(Nc1ccccc1)OCCc1ccc(Cl)c(Cl)c1`, the growth inhibition is reported as 13%.
In the case of `O=Cc1cccc2ccc3ccccc3c12`, the growth inhibition is reported as -12%.
In the case of `O=[N+]([O-])CC(SCc1ccccc1)c1ccc2c(c1)OCO2` (stereo not given), the growth inhibition is reported as 69%.
Compound `CC1(Cl)CC(O)C2(CC1Br)C1(C)OC1C1OC1(Br)C2(C)C` (stereo not given) has a growth inhibition of -12%.
`Cc1cc(O)cc(O)c1N=Nc1ccc([N+](=O)[O-])cc1` gave a growth inhibition of 2%.
For `CCCCCCCCCCCCCC[N+](C)(CC(=O)[O-])Cc1ccccc1` (stereo not given), the growth inhibition was 50%.
In the case of `CC1=NN(c2cccc(Cl)c2)C(=O)C1`, the growth inhibition is reported as -54%.
Work on `CC(=O)OCc1ccc(O)c(C=O)c1` yielded a growth inhibition of -20%.
Work on `Cc1ccc2ccc3cccc4ccc1c2c34` yielded a growth inhibition of 49%.
`Cc1nc(-[n+]2nc(-c3ccncc3)nn2-c2ccccc2)sc1C` showed a growth inhibition of -46%.
In the case of `C(CCSC1=NCCN1)CSC1=NCCN1` (tested in a mixture with another compound), the growth inhibition is reported as 44%.
Work on `CCCCCCCCCCC(=O)Cl` yielded a growth inhibition of 18%.
With `COC1C=COC2(C)Oc3c(C)c(O)c4c(c3C2=O)/C(=N/C2CCC(O)OC2C)C=C(NC(=O)/C(C)=C\C(=O)C2CC2C(O)C(C)C(O)C(C)C(OC(C)=O)C1C)C4=O` (stereo not given) the growth inhibition was -3%.
With `S=c1[nH]nc(Nc2ccc(Cl)cc2)s1` the growth inhibition was -13%.
Compound `O=C1CSC(/C=C/c2ccccc2)N1c1ccc(-c2ccc(-n3c(-c4ccccc4)nc4ccccc4c3=O)cc2)cc1` (stereo not given) has a growth inhibition of 3%.
Work on `O=C1C=CC(=O)N1c1ccc2c(c1)Cc1cc(NC(=O)C(F)(F)F)ccc1-2` yielded a growth inhibition of 24%.
`Brc1ccc(-c2cc3c(cc2C2SCCS2)OCO3)cc1` gave a growth inhibition of -13%.
Work on `Oc1ccc2ccccc2c1C(c1ccc(Cl)cc1)c1c(O)ccc2ccccc12` yielded a growth inhibition of 3%.
For `C[CH2][Sn]([CH2]C)([O]C(=O)C(OC(C)=O)c1ccccc1)[O]C(=O)C(OC(C)=O)c1ccccc1` (stereo not given), the growth inhibition was 4%.
With `Cc1ccc2ccc(O)cc2c1` the growth inhibition was -28%.
